# PubChem BioAssay
# Activity calls are given as the source filed them.
# Legend:
# [1] = test system: PRMT1 (protein arginine N-methyltransferase 1); assay: small molecules binding arginine methyltransferase PRMT1 – biochemical, small-molecule microarray, 635 nm fluorescence, primary screen (AID 1088); settings: higher = more signal;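 note: binding of Prmt1 protein to compounds spotted on small-molecule microarray slides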
# [2] = growth effects on S. cerevisiae YJM789 – YJM789 clinical isolate, OD600, 24 h, basal, primary screen (AID 1089); settings: higher = more signal, called active from +8 up or from −8 down;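 note: growth of clinical yeast isolate S. cerevisiae YJM 789 seeded 1000 cells per well; test concentration not given here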
# [3] = S. pombe growth modifiers, basal conditions – strain 972, OD600, 24 h, no modulator, primary screen (AID 1090);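 note: basal condition with compound alone and no growth modifier present; test concentration not given here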; settings: S. pombe 972 growth, higher = more signal, called active from +8 up or from −8 down
# [4] = budding yeast growth modifiers under rapamycin – strain BY4716, OD600, 96 h, primary screen (AID 1091); note: test concentration not given here; settings: S. cerevisiae BY4716 + rapamycin, higher = more signal, called active from +8 up or from −8 down
# [5] = biological target: Torsin-1A-interacting protein 2 (Homo sapiens) (UniProt Q8NFQ8); assay: small molecules binding lysate-expressed LULL1 – cell lysate, human LULL1 lysate, 635/667 nm fluorescence, primary screen (AID 1092); settings: small-molecule microarray, hLULL1 lysate binding, 635 nm fluorescence; higher = more signal;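 note: probe is lysate of COS7 cells overexpressing human LULL1; score merges per-feature 667 nm fluorescence with signal-to-noise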
# Chain of Torsin-1A-interacting protein 2 (Homo sapiens) (Q8NFQ8 whole entry, looked up): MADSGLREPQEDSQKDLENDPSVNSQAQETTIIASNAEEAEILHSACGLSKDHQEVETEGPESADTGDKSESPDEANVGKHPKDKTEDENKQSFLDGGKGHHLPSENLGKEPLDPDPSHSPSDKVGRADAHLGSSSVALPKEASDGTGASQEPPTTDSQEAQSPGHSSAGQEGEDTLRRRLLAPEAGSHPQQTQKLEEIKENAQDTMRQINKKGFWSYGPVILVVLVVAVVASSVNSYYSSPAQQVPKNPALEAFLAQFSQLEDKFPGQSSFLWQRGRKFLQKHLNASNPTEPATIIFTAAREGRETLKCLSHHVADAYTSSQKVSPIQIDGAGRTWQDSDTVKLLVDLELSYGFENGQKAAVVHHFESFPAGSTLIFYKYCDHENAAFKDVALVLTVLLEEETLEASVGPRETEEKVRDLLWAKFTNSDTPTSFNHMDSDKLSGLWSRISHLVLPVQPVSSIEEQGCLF
# [6] = optical density change of DRC41 E. coli – strain DRC41, OD650, 24 h, E. coli filamentation project, primary screen (AID 1093);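 note: MC1000 strain lacking acrAB efflux and sulA so SOS filamentation is blocked; test concentration not given here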; settings: E. coli DRC41 growth, higher = more signal, called active from +8 up or from −8 down
# [7] = probe aLefty2 binding to arrayed compounds – biochemical, biotinylated probe, 635/667 nm fluorescence, primary screen (AID 1094); settings: small-molecule microarray, higher = more signal;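 note: score merges spot fluorescence near 667 nm with spot signal-to-noise ratio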
# [8] = test system: Noggin (protein binding on small-molecule microarray); assay: small molecules binding Noggin protein – biochemical, 635/667 nm fluorescence, primary screen (AID 1095); settings: 635 nm fluorescence, higher = more signal;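 note: score merges 667 nm feature fluorescence with signal to noise over triplicate slides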
# [9] = biological target: Neurogenic locus notch homolog protein 3 (Homo sapiens) (UniProt Q9UM47); assay: small molecules binding NOTCH3 protein – biochemical, 635/667 nm fluorescence, primary screen (AID 1096); settings: small-molecule microarray, 635 nm fluorescence, higher = more signal
# Chain of Neurogenic locus notch homolog protein 3 (Homo sapiens) (Q9UM47 whole entry, looked up): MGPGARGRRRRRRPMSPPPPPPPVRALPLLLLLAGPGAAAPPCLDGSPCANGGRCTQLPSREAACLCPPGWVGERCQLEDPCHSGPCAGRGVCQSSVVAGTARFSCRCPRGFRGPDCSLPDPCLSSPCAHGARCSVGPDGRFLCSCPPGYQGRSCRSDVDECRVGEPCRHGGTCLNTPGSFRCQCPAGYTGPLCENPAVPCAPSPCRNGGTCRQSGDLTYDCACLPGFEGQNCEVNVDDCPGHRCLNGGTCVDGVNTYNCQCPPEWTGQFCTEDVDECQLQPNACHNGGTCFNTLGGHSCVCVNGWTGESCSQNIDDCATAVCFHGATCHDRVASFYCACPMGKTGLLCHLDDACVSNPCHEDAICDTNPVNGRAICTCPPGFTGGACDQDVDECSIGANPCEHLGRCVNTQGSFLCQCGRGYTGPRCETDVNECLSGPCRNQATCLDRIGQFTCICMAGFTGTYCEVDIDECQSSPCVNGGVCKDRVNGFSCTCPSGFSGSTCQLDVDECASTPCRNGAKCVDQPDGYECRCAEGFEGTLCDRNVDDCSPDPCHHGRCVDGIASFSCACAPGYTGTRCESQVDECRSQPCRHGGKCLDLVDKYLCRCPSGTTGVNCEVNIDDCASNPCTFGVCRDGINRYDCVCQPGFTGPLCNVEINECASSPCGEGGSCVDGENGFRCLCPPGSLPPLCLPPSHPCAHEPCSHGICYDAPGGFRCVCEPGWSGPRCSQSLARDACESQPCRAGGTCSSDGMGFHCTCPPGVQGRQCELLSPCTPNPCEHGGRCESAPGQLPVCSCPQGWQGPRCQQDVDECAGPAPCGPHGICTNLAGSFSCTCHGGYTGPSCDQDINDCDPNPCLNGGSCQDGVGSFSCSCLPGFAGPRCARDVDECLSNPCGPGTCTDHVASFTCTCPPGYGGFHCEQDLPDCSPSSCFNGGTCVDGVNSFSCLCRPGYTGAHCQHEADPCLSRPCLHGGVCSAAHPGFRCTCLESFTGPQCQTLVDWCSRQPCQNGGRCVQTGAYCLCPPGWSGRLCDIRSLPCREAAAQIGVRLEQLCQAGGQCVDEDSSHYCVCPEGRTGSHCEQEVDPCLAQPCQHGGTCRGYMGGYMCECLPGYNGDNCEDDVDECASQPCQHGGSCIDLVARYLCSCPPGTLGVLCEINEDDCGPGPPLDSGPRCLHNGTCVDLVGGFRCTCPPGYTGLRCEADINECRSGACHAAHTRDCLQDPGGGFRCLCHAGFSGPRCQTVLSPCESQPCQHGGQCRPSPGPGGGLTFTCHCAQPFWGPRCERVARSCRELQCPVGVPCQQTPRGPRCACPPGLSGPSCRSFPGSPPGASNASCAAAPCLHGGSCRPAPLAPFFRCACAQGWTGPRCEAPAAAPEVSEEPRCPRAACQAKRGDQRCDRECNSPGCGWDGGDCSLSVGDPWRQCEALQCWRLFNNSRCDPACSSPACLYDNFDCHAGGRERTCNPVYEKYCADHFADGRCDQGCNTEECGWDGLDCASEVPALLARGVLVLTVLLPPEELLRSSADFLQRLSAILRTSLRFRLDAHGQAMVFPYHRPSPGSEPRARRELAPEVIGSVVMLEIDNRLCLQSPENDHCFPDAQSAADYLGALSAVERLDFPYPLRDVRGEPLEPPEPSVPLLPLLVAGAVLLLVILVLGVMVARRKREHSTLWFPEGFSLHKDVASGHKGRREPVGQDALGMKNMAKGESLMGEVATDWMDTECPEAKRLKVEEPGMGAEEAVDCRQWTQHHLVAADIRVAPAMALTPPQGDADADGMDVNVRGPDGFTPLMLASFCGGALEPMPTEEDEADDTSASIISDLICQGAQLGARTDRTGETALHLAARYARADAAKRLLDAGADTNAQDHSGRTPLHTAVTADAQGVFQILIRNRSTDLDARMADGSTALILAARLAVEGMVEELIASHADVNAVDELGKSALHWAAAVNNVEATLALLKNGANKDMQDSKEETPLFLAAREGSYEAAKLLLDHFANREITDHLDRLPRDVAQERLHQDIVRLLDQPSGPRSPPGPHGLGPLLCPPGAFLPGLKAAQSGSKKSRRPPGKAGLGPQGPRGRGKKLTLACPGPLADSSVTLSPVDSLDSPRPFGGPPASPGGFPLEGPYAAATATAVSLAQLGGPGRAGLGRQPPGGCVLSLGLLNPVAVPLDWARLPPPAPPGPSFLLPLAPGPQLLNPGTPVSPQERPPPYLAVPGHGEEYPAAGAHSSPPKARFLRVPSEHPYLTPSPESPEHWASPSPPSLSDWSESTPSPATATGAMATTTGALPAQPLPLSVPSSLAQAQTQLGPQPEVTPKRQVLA
# [10] = probe aEGFR binding to arrayed compounds – biochemical, biotinylated probe, 635/667 nm fluorescence, primary screen (AID 1097); settings: small-molecule microarray, higher = more signal;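 note: probe is a biotinylated anti-EGFR antibody binding compounds printed on slides; score combines fluorescence near 667 nm and signal to noise of each spot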
# [11] = test system: Plasmodium falciparum Sir2 (PF13_0152, Sir2A); assay: Plasmodium falciparum Sir2A binding compounds – biochemical, small-molecule microarray, 635 nm fluorescence, primary screen (AID 1098); settings: fluorescence 635 nm, higher = more signal;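 note: score merges spot fluorescence intensity with its signal-to-noise ratio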
# [12] = probe aDKK1 binding to arrayed compounds – biochemical, biotinylated probe, 635/667 nm fluorescence, primary screen (AID 1099); settings: small-molecule microarray, higher = more signal;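 note: score merges 667nm spot fluorescence with signal to noise across triplicate slides; reference of the scale not given here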
# [13] = probe aCHRDL2 binding to arrayed compounds – biochemical, biotinylated probe, 635/667 nm fluorescence, primary screen (AID 1100); settings: small-molecule microarray, higher = more signal
# [14] = change in splice reporter luminescence, either direction, cell-based, HEK293, spliceosome inhibition project, primary screen (AID 1101); settings: HEK293 splicing luciferase reporter, 24 h, higher = more signal, called active from +8 up or from −8 down;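 note: HEK293 cells carrying a splicing-competent luciferase reporter gene; test concentration not given here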
# [15] = biological target: Fibroblast growth factor 10 (Homo sapiens) (UniProt O15520); assay: compounds binding fibroblast growth factor 10 – biochemical, small-molecule microarray, 635 nm fluorescence, primary screen (AID 1102); settings: FGF10 binding, fluorescence 635 nm, higher = more signal
# Chain of Fibroblast growth factor 10 (Homo sapiens) (O15520 whole entry, looked up): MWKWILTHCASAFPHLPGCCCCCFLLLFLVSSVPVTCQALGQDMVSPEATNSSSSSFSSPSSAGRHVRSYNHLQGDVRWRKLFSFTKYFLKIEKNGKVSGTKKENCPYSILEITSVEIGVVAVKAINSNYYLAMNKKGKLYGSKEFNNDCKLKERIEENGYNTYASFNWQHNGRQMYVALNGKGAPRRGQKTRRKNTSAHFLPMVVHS
# [16] = test system: glycogen synthase kinase-3 (GSK3A per assay name; protocol says GSK3B); assay: compounds binding glycogen synthase kinase-3 – biochemical, small-molecule microarray, 635 nm fluorescence, GSK3A, primary screen (AID 1103); settings: fluorescence 635 nm, higher = more signal; note: the record names both GSK3A and GSK3B
# [17] = biological target: Epidermal growth factor receptor (Homo sapiens) (UniProt P00533); assay: compounds binding epidermal growth factor receptor – biochemical, small-molecule microarray, 635 nm fluorescence, primary screen (AID 1104); settings: EGFR binding, higher = more signal;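 note: score merges 667 nm emission intensity with spot signal to noise over triplicate slides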
# Chain of Epidermal growth factor receptor (Homo sapiens) (P00533 whole entry, looked up): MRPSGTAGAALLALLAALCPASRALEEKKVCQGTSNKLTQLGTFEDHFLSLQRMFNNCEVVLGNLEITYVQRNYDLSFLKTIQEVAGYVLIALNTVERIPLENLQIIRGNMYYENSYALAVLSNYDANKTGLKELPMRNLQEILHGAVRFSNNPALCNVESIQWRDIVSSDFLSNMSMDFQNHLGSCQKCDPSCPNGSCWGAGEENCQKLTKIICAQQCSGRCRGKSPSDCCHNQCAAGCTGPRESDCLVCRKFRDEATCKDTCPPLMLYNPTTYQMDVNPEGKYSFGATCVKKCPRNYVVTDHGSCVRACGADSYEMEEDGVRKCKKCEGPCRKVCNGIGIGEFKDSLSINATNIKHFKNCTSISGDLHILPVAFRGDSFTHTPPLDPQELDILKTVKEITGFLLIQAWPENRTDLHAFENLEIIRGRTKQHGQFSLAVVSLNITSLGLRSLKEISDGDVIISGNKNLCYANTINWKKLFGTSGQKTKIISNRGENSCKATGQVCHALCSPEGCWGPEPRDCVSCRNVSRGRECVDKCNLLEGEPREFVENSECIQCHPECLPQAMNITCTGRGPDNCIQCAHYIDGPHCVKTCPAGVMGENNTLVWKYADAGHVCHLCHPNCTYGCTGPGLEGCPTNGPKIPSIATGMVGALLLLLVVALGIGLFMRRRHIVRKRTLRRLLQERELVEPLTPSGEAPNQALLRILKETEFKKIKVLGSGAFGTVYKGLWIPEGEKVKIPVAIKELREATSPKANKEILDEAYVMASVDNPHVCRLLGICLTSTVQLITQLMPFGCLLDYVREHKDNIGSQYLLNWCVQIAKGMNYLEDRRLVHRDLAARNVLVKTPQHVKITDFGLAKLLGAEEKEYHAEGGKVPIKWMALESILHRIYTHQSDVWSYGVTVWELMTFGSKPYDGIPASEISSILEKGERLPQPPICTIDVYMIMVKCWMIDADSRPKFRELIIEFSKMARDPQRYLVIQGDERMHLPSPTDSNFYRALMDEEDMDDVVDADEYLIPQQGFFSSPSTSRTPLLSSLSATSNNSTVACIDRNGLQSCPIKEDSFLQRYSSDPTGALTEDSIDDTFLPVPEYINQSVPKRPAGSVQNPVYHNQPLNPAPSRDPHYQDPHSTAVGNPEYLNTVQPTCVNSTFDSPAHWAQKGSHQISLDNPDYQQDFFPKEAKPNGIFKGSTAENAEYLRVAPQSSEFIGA
# [18] = biological target: Follistatin-related protein 3 (Homo sapiens) (UniProt O95633); assay: compounds binding follistatin-related protein 3 – biochemical, small-molecule microarray, 635 nm fluorescence, primary screen (AID 1105); settings: FSTL3 binding, higher = more signal;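 note: score merges emission near 667 nm and signal to noise per printed spot across three slides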
# Chain of Follistatin-related protein 3 (Homo sapiens) (O95633 whole entry, looked up): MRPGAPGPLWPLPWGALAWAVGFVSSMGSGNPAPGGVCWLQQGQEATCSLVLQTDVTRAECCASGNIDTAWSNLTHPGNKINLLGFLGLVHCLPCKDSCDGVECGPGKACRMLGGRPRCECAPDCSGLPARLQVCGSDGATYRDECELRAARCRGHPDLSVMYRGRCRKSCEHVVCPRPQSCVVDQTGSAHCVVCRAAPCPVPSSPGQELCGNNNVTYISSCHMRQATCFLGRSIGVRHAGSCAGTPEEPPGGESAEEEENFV
# [19] = biological target: Dickkopf-related protein 1 (Homo sapiens) (UniProt O94907); assay: small molecules binding DKK1 protein – biochemical, small-molecule microarray, 635 nm fluorescence scan, primary screen (AID 1106); settings: higher = more signal;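 note: score merges emission near 667 nm with signal to noise over three replicate slides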
# Chain of Dickkopf-related protein 1 (Homo sapiens) (O94907 whole entry, looked up): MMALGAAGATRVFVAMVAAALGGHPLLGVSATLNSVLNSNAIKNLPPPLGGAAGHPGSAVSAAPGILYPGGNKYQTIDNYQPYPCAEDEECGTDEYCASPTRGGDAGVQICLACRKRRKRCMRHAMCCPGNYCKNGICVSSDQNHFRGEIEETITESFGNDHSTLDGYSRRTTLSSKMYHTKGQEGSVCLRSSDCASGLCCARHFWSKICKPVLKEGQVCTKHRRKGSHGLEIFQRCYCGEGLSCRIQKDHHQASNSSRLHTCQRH
# [20] = test system: Inhibin beta A chain (activin A); assay: small molecules binding activin A – biochemical, small-molecule microarray, 635 nm fluorescence scan, primary screen (AID 1107); settings: INHBA, higher = more signal;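 note: mouse activin A protein probed at 4.33 µg/mL on printed slides; score merges bound-protein fluorescence near 667 nm with spot signal-to-noise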
SMILES,composite z-score [1],z-score [2],z-score [3],z-score [4],composite z-score [5],z-score [6],composite z-score [7],composite z-score [8],composite z-score [9],composite z-score [10],composite z-score [11],composite z-score [12],composite z-score [13],z-score [14],composite z-score [15],composite z-score [16],composite z-score [17],composite z-score [18],composite z-score [19],composite z-score [20]
CC#CCO[Si](C#Cc1ccccc1)(C(C)C)C(C)C,-0.877,-1.72 (inactive),-19.5 (active),-1.86 (inactive),-0.669,-0.304 (inactive),-0.135,0.709,0.231,-0.203,-0.849,-0.105,0.194,1.07 (inactive),0.754,-0.872,0.457,-0.719,-0.999,1.14
O=C(NCc1ccc(F)cc1)[C@H]1C[C@H]2C(=O)NCC(=O)N2[C@H]1c1ccc(O)cc1,1.55,1.29 (inactive),1.01 (inactive),1.56 (inactive),1.22,0.816 (inactive),0.372,1.35,0.0831,-0.334,1.01,0.207,0.112,-0.12 (inactive),1.37,-0.88,0.297,0.138,0.787,0.43
CCOC(=O)C[C@H]1[C@H](OC(=O)c2ccc(C(=O)c3ccccc3)cc2)[C@@H](NC(=O)c2ccc3ccccc3n2)c2cc(OCCCO)ccc2N1C(=O)Cc1ccc(OC)cc1,0.517,1 (inactive),1.04 (inactive),0.949 (inactive),1.36,-0.57 (inactive),-0.157,0.842,0.312,-0.206,-0.318,0.57,-0.385,0.187 (inactive),0.0466,0.354,0.196,0.346,0.239,0.188
C=CCC(OC(C)=O)[C@@H]1[C@@H](N(Cc2cccc3ccccc23)C(=O)Cc2ccc(F)cc2)c2cc(OCCCO)ccc2N1C(=O)c1ccc2ccccc2c1 (stereo not given in full),-0.209,-0.19 (inactive),1.43 (inactive),-0.235 (inactive),0.226,0.693 (inactive),0.0261,0.154,0.268,-0.0967,-0.246,-0.469,0.0515,-0.527 (inactive),-0.134,0.0566,0.0199,0.565,0.301,1.24
O=C1NC(=O)C2C1C=CC(C(O)c1ccco1)N2Nc1ccc(Cl)cc1Cl (stereo not given),0.232,-25.2 (active),-1.67 (inactive),-0.647 (inactive),1.72,-1.49 (inactive),-0.103,0.223,0.417,-0.0362,0.029,0.549,0.609,0.545 (inactive),-0.0176,0.109,-0.301,0.799,-0.0083,1.39
CC(C)N1CC=CC23O[C@@H]4C=CCCOC(=O)C4[C@H]2C(=O)N(CCCO)[C@@H]3C1=O (stereo not given in full),0.521,-0.198 (inactive),-0.861 (inactive),-0.824 (inactive),2.1,2.83 (inactive),-0.215,-0.0322,0.236,-0.226,0.415,-0.137,0.0009,-1.38 (inactive),-0.264,-0.322,-1.07,-0.317,-0.183,0.864
CN(C)C(=O)[C@@]1(Cc2ccccc2CN=[N+]=[N-])N=C(c2ccc(OCCCO)cc2)O[C@H]1c1ccccc1N=[N+]=[N-],1.43,-0.415 (inactive),0.417 (inactive),5.36 (inactive),3.37,0.151 (inactive),0.445,0.452,1.14,0.242,1.63,0.842,1,-0.731 (inactive),0.884,0.588,-0.239,0.724,-0.451,0.987
C=CCC(OC(C)=O)[C@@H]1[C@@H](N(Cc2cccc3ccccc23)C(=O)Cc2ccc(OC)cc2)c2cc(OCCCO)ccc2N1C(=O)c1ccc(-c2ccccc2)cc1 (stereo not given in full),0.328,0.0338 (inactive),0.402 (inactive),-0.962 (inactive),1.1,-0.373 (inactive),-0.206,-0.424,0.0523,-0.19,-0.203,0.0699,0.44,-0.279 (inactive),-0.249,-0.179,0.347,-0.0555,-0.324,1.43
OCCCC1=CC(c2ccc(CN3CCCC3)cc2)N(Cc2cc3c(cc2Br)OCO3)CC1 (stereo not given),0.233,-2.55 (inactive),-1.35 (inactive),-0.705 (inactive),-0.692,0.497 (inactive),0.112,0.386,-0.102,0.0617,0.216,0.0738,0.732,0.361 (inactive),0.477,0.328,0.259,0.809,1.14,1.57
Cc1ccc(F)cc1S(=O)(=O)N[C@@H]1CCN(Cc2ccc(Br)cc2)C1,-0.268,-1.47 (inactive),-17.4 (active),-1.73 (inactive),-1.04,-1.12 (inactive),-0.161,1.21,0.895,-0.0455,0.0002,-0.16,-0.418,-1.12 (inactive),0.69,-0.751,0.529,0.752,0.677,0.359
